Compounds with a hit are over-represented: about 19% of the library has one in this group of screens.
IL-1B inflam inh: inflammasome signaling inhibition, IL-1 beta readout; actives 4.7% (n = 360,000); THP-1 LPS/ATP IL-1B secretion, AlphaLISA, 16 h; active compounds read low; AID 743279; activity change, % at 57.5 µM; in the data active = activity change below about -50%; inconclusive = mostly about -30% to -49%
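THP-1 cells pretreated 1 hr with compounds (up to 57.5 uM final), then stimulated with LPS (250 ng/mL final) plus ATP (1.25 mM final); secreted IL-1B measured by AlphaLISA after 16 hr, decreased signal indicating inhibition.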
TDP1 cell CPT: growth inhibition of DT40 Tdp1-/-;hTDP1 cells with camptothecin (screen for TDP1 inhibitors). chicken DT40 Tdp1-/-;hTDP1 cells + 20 nM CPT, ATP luminescence, 48 h. Potency, µM (titrated, usually from 46.2 µM), for the others: top-dose activity change, negative = growth inhibition, most hits filed as inhibitors. actives 12% (n = 420,000); note: potency is the fitted concentration of half-maximal effect; nearly all actives have a fitted effect of over 55% in size
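Cell growth measured by CellTiter-Glo luminescence after a minimum 48 h, 37 C compound exposure with 20 nM CPT in Tdp1-knockout DT40 cells stably expressing hTDP1, seeded 400/well; qHTS titration format.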
DT40 TDP1 no CPT: qHTS for Inhibitors of human tyrosyl-DNA phosphodiesterase 1 (TDP1): qHTS in cells in absence of CPT; DT40 Tdp1-/- hTDP1 cells, no CPT, ATP luminescence, 48 h; Potency, µM (doses to about 46.2 µM), without a hit: at the highest dose activity change, negative = growth inhibition, most hits filed as inhibitors; actives 15% (n = 420,000); note: potency is the fitted concentration of half-maximal effect; nearly all actives have a fitted effect of over 55% in size
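Growth kinetics read by CellTiter-Glo luminescence after ≥48 hr at 37 °C. Cells: DT40 Tdp1-/- stably carrying human TDP1, 400 per well, compound exposure in the absence of CPT (DMSO vehicle).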
HT1080-NT tox: kills 2HG-producing HT-1080-NT fibrosarcoma cells | Potency, µM (top dose mostly 46.1 µM), inactives show at the top dose activity, negative = less viability, usual class: cytotoxic | HT-1080-NT fibrosarcoma viability, CellTiter-Glo ATP luminescence, 48 h | actives 1.6% (n = 360,000);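 note: NT is the 2HG producing partner of a matched IDH1 knockdown line; potency is the fitted concentration of half-maximal effect; 0% = DMSO-treated cells and -100% = media-only wells without cells; nearly all actives have a fitted effect of over 55% in size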
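Viability of the 2HG-overproducing fibrosarcoma line after 48 hours of compound exposure at 37 degrees C was determined by luminescence with CellTiter-Glo, and concentration-effect curves were then fitted and categorized.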
HT1080 IDH1KD tx: HT-1080 IDH1 knockdown cell toxicity (counter line); HT-1080 IDH1 knockdown viability, ATP luminescence, 48 h; Potency, µM (highest dose often 46.1 µM), inactives show at the highest dose activity, negative = toxicity, most hits filed as cytotoxic; actives 2% (n = 360,000);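 note: potency is the fitted concentration of half-maximal effect; 0% = DMSO wells and -100% = cell-free medium wells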
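% activity derives from luminescence (CellTiter-Glo), normalised to DMSO and no-cell wells. HT-1080-IDH1KD cells, 750/well, had 48 h compound exposure at 37 °C.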
ELG1 DNA repair: inhibitors of ELG1-dependent DNA repair in HEK293T cells. HEK293T ELG1-luciferase reporter, luminescence, 16 h; DNA damage induced by 5-fluorouridine. Potency, µM (doses to about 46.1 µM), without a hit: at the highest dose activity change, negative = inhibition, most hits filed as inhibitors. actives 2.3% (n = 330,000). AID 504467; note: potency is the fitted concentration of half-maximal effect; nearly all actives have a fitted effect of over 55% in size
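5-Fluorouridine DNA damage + compound/DMSO, 2,000 cells/well, 16 h, 37 °C/5% CO2. ONE-Glo, 30 min RT, luminescence. Readout = decrease in reporter signal.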
An asterisk follows results filed as active; ? = inconclusive; . = not tested or not shown; [ ] = remark or other dose. Unless noted, calls come from the whole dose curve; as a rule, active = well fitted curve in the direction sought with a large enough effect; inconclusive = small, poorly fitted or top-dose-only effect, or another doubt; inactive = no such curve, though single readings can be large; an effect the other way counts as inactive or inconclusive. Unless noted, % is set by controls: 0 for no effect and ±100 for the full control effect.

SMILES	IL-1B inflam inh	TDP1 cell CPT	DT40 TDP1 no CPT	HT1080-NT tox	HT1080 IDH1KD tx	ELG1 DNA repair
COC(=O)C1=C(c2ccccc2)C[C@@H]2CC[C@H]1N2C(=O)NC1CC1	5.0	-12.4%	.	-1.0%	-4.1%	.
CC(=O)NC(C)Cc1ccccc1 (centres undefined)	7.7	11.2%	-9.9%	6.6%	1.4%	12.8%
O=c1c2ccccc2nc(-c2ccccc2)n1-c1ccc(O)cc1	6.8	?	?	18.1%	-7.0%	?
COC(=O)C1=C(c2cccc(C#N)c2)C[C@@H]2CC[C@H]1N2C(=O)NCc1cccc2ccccc12	-18.1	?	-28.8%	1.8%	-9.3%	-20.0%
CCC1(C)Cc2ccccc2-c2c1c(=O)n(Cc1ccccc1)c1nnnn21 (centres undefined)	-4.3	?	?	-13.2%	-2.4%	-13.2%
CCN(CC)C(=O)Oc1cc2c(-c3cc4cccc(OC)c4o3)cc(=O)oc2cc1C	-11.3	16.4µM*	23.1µM*	4.7%	8.9%	?
CC1CN(c2ccccc2)NC1=O (centres undefined)	8.5	13µM*	?	-0.5%	-1.4%	-12.5%
COc1c2c(c(CC=C(C)C)c3oc(=O)c(-c4ccc(O)cc4)c(O)c13)OC(C)(C)C=C2	.	-4.1%	-22.5%	.	.	.
CC(C)NC(=O)N1CCCC2(CCN(C(=O)Oc3ccccc3)CC2)C1	.	-21.1%	?	.	.	.
Cc1ccc([C@H]2N[C@]3(CCCN(Cc4ccc(C(F)(F)F)cc4)C3=O)[C@H]3C(=O)N(Cc4ccccc4)C(=O)[C@@H]23)cc1	-70.4*	23.1µM*	?	-21.9%	-28.0%	.
CCCn1c(=O)n(C)c(=O)c2c(SCC(=O)NC34CC5CC(CC(C5)C3)C4)nc(CC(C)C)nc21	7.7	14.6µM*	?	11.6%	-0.1%	23.1µM*
Clc1ccc(Cl)cc1	.	-9.8%	-6.9%	.	.	.
CN(C)c1ccc(CNC(=O)Cn2c(=O)oc3cc(S(=O)(=O)N4CCCCCC4)ccc32)cc1	.	11.6µM*	-28.3%	.	.	.
Cc1ccccc1-n1c(O)c(C=Nc2ccc(N(C)C)cc2)c(=O)[nH]c1=O	-2.9	23.1µM*	18.4µM*	-0.3%	-0.9%	18.1%
Cc1ccc2c(c1)C1CN(C)CCC1N2C(=O)c1cccs1 (centres undefined)	-7.8	18.8%	-0.7%	3.5%	-0.6%	-1.2%
CCOC(=O)[C@]12Cc3cc(C)ccc3[C@H]1N(C)C(=O)c1ccccc12	-13.1	16.4µM*	16.4µM*	0.3%	-16.2%	.
O=C(NC(=S)N1CC1)c1ccccc1	15.6	-3.7%	?	11.0%	-0.2%	.
CCOc1ccccc1N1C(=O)NC(=O)/C(=C/c2ccc3c4c(cccc24)CC3)C1=O	-89.4*	?	?	-10.5%	-8.2%	8.3%
Oc1ccc([C@H]2CNCc3c2ccc(O)c3O)cc1O	.	?	-80.1%	.	.	.
OCC[n+]1c2ccccc2nc2ccc(N3CCOCC3)cc21	.	-19.7%	?	-5.0%	-14.1%	23.1µM*
CCCCn1c(NS(=O)(=O)c2ccccc2)c(C(=O)OCC)c2nc3ccccc3nc21	-22.7	?	20.6µM*	?	-14.9%	-19.0%
COC(=O)C1=C(c2ccccc2OCc2ccccc2)C[C@@H]2CC[C@H]1N2C(=O)NC1CCN(Cc2ccccc2)CC1	-65.0*	?	23.1µM*	-23.6%	-36.4%	?
Cc1ccc(NC(=O)Cn2cc(C(=O)c3ccccc3)c3ccccc32)c(C)c1	.	?	-20.9%	.	.	.
COc1ccc(CNC(=O)Cn2c(=O)oc3cc(S(=O)(=O)N4CCCC4)ccc32)cc1	-6.2	18.4µM*	?	-22.9%	-12.1%	-5.0%
COC12CCC3(CC1C(C)(O)C(C)(C)C)[C@H]1Cc4ccc(O)c5c4[C@@]3(CCN1CC1CC1)C2O5 (some centres undefined)	?	?	?	?	?	0.9%
SMILES	IL-1B inflam inh	TDP1 cell CPT	DT40 TDP1 no CPT	HT1080-NT tox	HT1080 IDH1KD tx	ELG1 DNA repair
O=C1Nc2ccccc2/C1=C/c1nc2ccccc2c(=O)n1-c1ccc(O)cc1	.	?	?	?	?	18.3µM*
O=c1c2ccccc2nc(/C=C/c2ccc([N+](=O)[O-])o2)n1-c1ccc(O)cc1	-87.7*	2.31µM*	2.31µM*	?	2.59µM*	?
C=C(C)[C@H]1C2C(=O)O[C@H]1[C@H]1OC(=O)[C@@]34O[C@@H]3C[C@]2(O)[C@@]14C	.	-1.6%	-0.9%	.	.	.
O=C1NC(=S)N(c2ccccc2F)C(=O)/C1=C\c1cccs1	-90.5*	20.6µM*	?	6.4%	-16.7%	?
CCCCCc1nc2ccccc2c(=O)n1-c1ccccc1[N+](=O)[O-]	-5.7	?	16.4µM*	-14.5%	3.0%	5.2%
O=c1[nH]c(CN2CC=C(c3ccccc3)CC2)nc2cc(C(F)(F)F)ccc12	25.4	?	?	-6.6%	-1.2%	1.4%
